# Results from PubChem BioAssay (NCI).
# This is part of a sample that, as a whole, favours compounds with a hit. Of some 83,000 tested, about 20% had one in any assay.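 Single-dose data. Exposure time 48 hours. Values below 10 considered active.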 Values without a mark were called inactive. Active and inactive are the calls of the source.
# Key:
# Test in all cases: NCI-60 one-dose screen, 48 h (100 = growth as untreated, 0 = no growth, -100 = all killed)
# Conditions in all cases: 10 µM
# [1] = tested on: NCI-H23 lung
# [2] = tested on: NCI-H226 lung
# [3] = tested on: NCI-H322M lung
# [4] = tested on: HOP-62 NSCLC
# [5] = tested on: NCI-H460 lung
# [6] = tested on: HOP-92 NSCLC
# [7] = tested on: NCI-H522 lung
# [8] = tested on: A549/ATCC NSCLC
# [9] = tested on: 786-0 renal
# [10] = tested on: COLO 205 colon
Compound,growth [1],growth [2],growth [3],growth [4],growth [5],growth [6],growth [7],growth [8],growth [9],growth [10]
CC1(C)CC[C@]2(C(=O)O)CC[C@]3(C)C(=CC[C@@H]4[C@@]5(C)C/C(=C/c6ccncc6)[C@H](O)C(C)(C)[C@@H]5CC[C@]43C)[C@@H]2C1,37.6%,38.2%,34%,42.1%,34%,4.52% (active),42.1%,19.9%,48.4%,37.2%
C#Cc1ccc(S(=O)(=O)Nc2cccc(-c3csc(NC(C)=O)n3)c2)cc1,65.2%,71.8%,98.9%,84.6%,76.7%,42.5%,56.4%,62.8%,88.2%,88.3%
O=C(c1ccc(-n2c(=O)[nH]c3ccccc3c2=O)cc1)N1CCOCC1,116%,99.6%,98.7%,134%,109%,99.8%,101%,119%,99.5%,110%
O=C1c2ccccc2C(=O)c2c1c(C(=O)c1ccc(Cl)cc1)n1c2ccc2c3ccccc3ccc21,96%,103%,113%,92.5%,109%,98.6%,93.5%,102%,110%,128%
CC1(C)CC[C@]23CC[C@]4(C)[C@H](CC[C@@H]5[C@@]6(C)CC[C@H](N)C(C)(C)[C@@H]6CC[C@]54C)[C@H]2[C@H]1OC3=O,-94.7% (active),-90% (active),-99.5% (active),-77.2% (active),-13.9% (active),-65.5% (active),-85.5% (active),-88.9% (active),-94.8% (active),-69.5% (active)
O=C1Nc2cc(-c3ccc(NC(=O)c4cccs4)cc3)ccc2/C1=C/c1ccc[nH]1,66.4%,40.4%,99.3%,98.3%,83%,104%,79.4%,81.7%,98.5%,99.7%
O=C(CSc1nnc(-c2c[nH]c3ccccc23)n1-c1ccccc1)c1ccccc1,44.9%,4.48% (active),81.2%,23.4%,61.8%,47%,71.6%,85.5%,29.6%,93.4%
OCCCNc1oc(-c2ccccc2)nc1[P+](c1ccccc1)(c1ccccc1)c1ccccc1,-1.07% (active),-5.46% (active),31.9%,17.9%,3.97% (active),-24.1% (active),2.08% (active),29.6%,11.2%,-52.3% (active)
Nc1nnc(-c2c[nH]c3ccc(F)cc23)c(-c2c[nH]c3ncccc23)n1,86.6%,57.9%,61.1%,57.4%,50.3%,81.8%,52.7%,74%,44%,71.8%
COc1ccc(C(=O)/C=C/c2ccc(Cl)c(C(F)(F)F)c2)cc1S(N)(=O)=O,-86.5% (active),-95.3% (active),-100% (active),-84% (active),-79.2% (active),-68.8% (active),-83.2% (active),-78.1% (active),-85.6% (active),-71.5% (active)
Cc1cc2nc3c4ccccc4n(CCO)c3nc2cc1C,60.1%,69.7%,92.4%,68.8%,98.3%,34.9%,78.8%,97.6%,12.1%,106%
O=C(CS(=O)(=O)c1oc(-c2ccc(Cl)cc2)nc1S(=O)(=O)c1ccccc1)N1CCCC1,17.1%,71.9%,83.9%,93.5%,73.3%,-73% (active),-89.3% (active),79.1%,-44.3% (active),-91% (active)
CC(=O)c1ccc(NC(=O)NCn2c(=O)[nH]c3ccccc3c2=O)cc1,103%,87.3%,93.8%,96.3%,112%,79.5%,90.2%,97.7%,102%,109%
Cc1ccc(-c2cc(C(=O)N=Nc3c(O)[nH]c4ccc(Br)cc34)c3ccccc3n2)cc1,51.2%,65.3%,80.9%,86.1%,47.3%,87.6%,78.7%,85.8%,88.6%,108%
CC(=O)Nc1ccc(-c2cn(-c3cccc(C(=O)Nc4cc(CN5CCOCC5)cc(C(F)(F)F)c4)c3)nn2)cn1,-92.6% (active),-74% (active),-94.3% (active),-64.1% (active),-65.3% (active),-77.5% (active),-53.2% (active),-74.7% (active),-86% (active),-91.5% (active)
Cc1ccc(NC(=O)c2ccc(-n3c(=O)[nH]c4ccccc4c3=O)cc2)cc1,88.2%,61%,99.9%,82%,86.3%,36.5%,13.8%,113%,36.7%,109%
CC1=C(C(=O)OC(C)C)C(c2ccc(O)cc2)NC(=S)N1 (stereo not given),98.8%,99.2%,102%,104%,124%,112%,93.1%,109%,95.7%,119%
CC1=C(c2cc(-c3ccc(Cl)cc3)c(C#N)c(N)n2)C(c2ccccc2)NC(=S)N1 (stereo not given),76.1%,64.4%,96.4%,81.3%,82.6%,105%,49.4%,90.1%,67%,80.5%
CN1CCN(c2ccc(Nc3nc(N4CCN(S(=O)(=O)c5ccc(Cl)cc5)CC4)c4sccc4n3)cc2)CC1,46.6%,-22.2% (active),74.5%,71.4%,-70.6% (active),69.1%,-82.7% (active),22%,-62.9% (active),-77.9% (active)
COC1=C[C@@]23CCC(=O)N2CCc2cc4c(cc2[C@H]3[C@H]1OC(=O)C(C)(C)O)OCO4,95.6%,93.2%,101%,89.2%,115%,92%,95.6%,102%,95.7%,120%
O=C(CSc1nnc(-c2c[nH]c3ccccc23)n1-c1ccccc1)Nc1ccc(C(=O)/C=C/c2ccc(Cl)cc2)cc1,61.5%,74.8%,89%,85.8%,88.2%,87.3%,76.8%,79.3%,93.6%,89.7%
COC(=O)C(Cc1ccc(O)c(O)c1)NC(=O)C(CSC/C=C(\C)CCCC(C)CCCC(C)CCCC(C)C)NC(C)=O (stereo not given),31.1%,30.3%,67.1%,26.5%,18.9%,18.5%,-85.6% (active),18.9%,51.4%,3.84% (active)
O=C1NC(=NC23CC4CC(CC(C4)C2)C3)N/C1=C\c1ccc2ncsc2c1,-10.3% (active),-4% (active),4.94% (active),9.31% (active),7.74% (active),5.85% (active),-7.87% (active),16.5%,16.1%,-29.6% (active)
CS(=O)(=O)Nc1ccc(-c2ccc3c(c2)ncn3-c2ccc(NC(=O)Nc3ccc(Br)cc3)cc2)cc1,3.9% (active),9.71% (active),15.3%,-3.22% (active),2.98% (active),26.8%,-23.4% (active),12.1%,-13.6% (active),-27.9% (active)
Nc1cccnc1/C=N/NC(=S)NCCNC(=O)c1ccc(-n2nc(-c3ccccc3O)nc2-c2ccccc2O)cc1,-1.31% (active),2.65% (active),19.3%,22.1%,37.6%,-2.21% (active),4.39% (active),15%,-1.51% (active),15.1%
O=C(Nc1ccc(I)cc1)Nc1nc2ccc([N+](=O)[O-])cc2s1,-95.9% (active),-74.2% (active),-86.6% (active),-90.4% (active),-72.1% (active),-87.9% (active),-89.4% (active),-91.6% (active),-100% (active),-92.2% (active)
